For experiment [1], the target named is Lysosomal acid glucosylceramidase (Homo sapiens) (UniProt P04062). The experiment in a line: Glucocerebrosidase-p2 (AID 348; in the data active = potency below about 10 µM; note: potency is the fitted concentration of half-maximal effect). As to conditions: purified GBA, blue fluorogenic substrate, 40 min. Summed up:
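Normal human glucocerebrosidase (0.2 nM) with blue fluorogenic substrate (80 uM final) in citrate/phosphate pH 5.9 with 10mM sodium taurocholate, 0.01% tween-20; 40 min RT, NaOH/glycine stop; fluorescence Ex 365/Em 440; AC50 from a titration from 0.6 nM upwards.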

Experiment [2] concerns the target Cytochrome P450 1A2 (Homo sapiens) (UniProt P05177). The experiment in a line: p450-cyp1a2 (AID 410; calls by dose curve; note: potency is the fitted concentration of half-maximal effect). The following applies: recombinant CYP1A2, luciferin-ME demethylation, luminescence; series mostly up to 57 µM. Put shortly: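 20nM CYP1A2, 100uM Luciferin-ME (=Km), 100mM KPO4; cpd 10 min RT; +NADPH regen, 60 min RT; stop/detect 20 min; luminescence. Normalized to furafylline 57 uM = full inhibition.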

Experiment [3] is described as follows: NFAT Signaling Pathway (AID 444; active = well fitted curve in either direction with a large enough effect, not every such curve was filed as active;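 note: carbachol stimulus at about its EC50 of 1 µM final; % is set by controls: 0 for no effect and ±100 for the full control effect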). The following applies: Jurkat NFAT-bla M1, carbachol, beta-lactamase ratio, 5 h; at 7.69 µM (top of the series) unless noted. Summed up: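 Jurkat cells with NFAT-driven β-lactamase reporter and co-expressed M1 receptor, stimulated with carbachol (final 1 uM, ~EC50), compound titration, 5 h at 37 °C. CCF4 loaded 1 h at RT; 460/530 nm ratio gave %activity and AC50.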

The nature of experiment [4]: Stat Signaling Pathway (AID 446; active = well fitted curve in either direction with a large enough effect, not every such curve was filed as active;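 note: ME-180 cervical cancer cells given 40 pM IL-6 alongside compound; SIE-controlled beta-lactamase reporter measured as 460/530 nm FRET emission ratio; % is set by controls: 0 for no effect and ±100 for the full control effect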). The following applies: ME-180 SIE beta-lactamase reporter, IL-6 stimulated, 5 h; at 7.69 µM (top of the series) unless noted. Put shortly:
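FRET read-out (405 nm excitation, 460/530 nm emission) of a beta-lactamase reporter under a STAT-inducible element in ME-180 cervical carcinoma cells. Cells with compound receive 40 pM IL-6 for 5 h. Values are normalised to AC90 stimulation and AC90 JAK-inhibitor controls.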

The target in experiment [5] is Glucocorticoid receptor (Homo sapiens) (UniProt P04150). Description: GR-GFP Redistribution (AID 450;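 active = compounds whose dose series gives a full or clear partial fitted curve of increased nuclear translocation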; note: potency is the fitted concentration of half-maximal effect). The following applies: U2OS GR-GFP nuclear translocation, laser cytometry, 2 h.
Sequence of Glucocorticoid receptor (Homo sapiens) (P04150 whole entry, looked up): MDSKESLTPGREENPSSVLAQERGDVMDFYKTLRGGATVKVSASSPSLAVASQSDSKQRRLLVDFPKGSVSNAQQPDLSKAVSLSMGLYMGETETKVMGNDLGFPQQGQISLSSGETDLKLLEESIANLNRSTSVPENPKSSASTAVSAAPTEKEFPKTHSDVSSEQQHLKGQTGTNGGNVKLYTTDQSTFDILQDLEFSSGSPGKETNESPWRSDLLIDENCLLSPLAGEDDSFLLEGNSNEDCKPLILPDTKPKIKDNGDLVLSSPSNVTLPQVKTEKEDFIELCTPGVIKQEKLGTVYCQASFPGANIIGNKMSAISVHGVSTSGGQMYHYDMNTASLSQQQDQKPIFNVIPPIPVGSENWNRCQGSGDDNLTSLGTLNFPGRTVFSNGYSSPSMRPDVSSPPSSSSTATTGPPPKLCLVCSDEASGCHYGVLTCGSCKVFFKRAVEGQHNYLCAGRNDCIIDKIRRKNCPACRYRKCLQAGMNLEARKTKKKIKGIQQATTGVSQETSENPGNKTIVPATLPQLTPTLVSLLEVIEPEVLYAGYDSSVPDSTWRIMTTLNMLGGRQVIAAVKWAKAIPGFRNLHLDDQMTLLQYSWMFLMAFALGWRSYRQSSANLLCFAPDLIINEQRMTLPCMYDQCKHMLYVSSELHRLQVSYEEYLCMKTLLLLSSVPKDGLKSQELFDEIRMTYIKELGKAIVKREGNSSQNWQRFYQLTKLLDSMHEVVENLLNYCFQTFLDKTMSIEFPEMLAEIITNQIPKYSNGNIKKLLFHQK
The target is the same in experiment [6]. The experiment in a line: GR-EFC Redistribution (AID 451; calls by dose curve; note: potency is the fitted concentration of half-maximal effect). The following applies: CHO-K1 GR-EFC translocation, beta-gal luminescence, 2 h. Summed up:
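CHO-K1 cells expressing nuclear EA and GR-ED fragments of b-gal; compounds titrated up to 46 uM final, 2 h at 37 C. GR nuclear translocation read as complemented b-gal luminescence after 1 h RT detection.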

Experiment [7] deals with Mitogen-activated protein kinase 10 (Mus musculus) (UniProt Q61831). Description: JNK3 AlphaScreen Assay (AID 530; active = well fitted curve in either direction with a large enough effect, not every such curve was filed as active;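 note: kinase came from lysate of stimulated human HepG2 cells; signal reports phosphorylation of biotinylated GST-cJun 1-79 at Ser73 with 10 µM ATP; % is set by controls: 0 for no effect and ±100 for the full control effect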). As to conditions: JNK3 lysate, c-Jun phosphorylation; series mostly up to 57.1 µM. Put shortly:
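HepG2 lysate (IL-1b/TNFa pre-activated) + biotin-GST-cJun 1-79 + anti-pSer73 cJun; cpd titration, 15 min RT; ATP 10 uM start; Tris pH 7.6, MgCl2, DTT, vanadate; beads in EDTA buffer; AlphaScreen.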
Background: Alpha assays give light when donor and acceptor beads are brought close together.

The target in experiment [8] is Cytochrome P450 2C9 (Homo sapiens) (UniProt P11712). Description: qHTS Assay for Inhibitors and Substrates of Cytochrome P450 2C9 (AID 883). Note: % is set by controls: 0 for no effect and ±100 for the full control effect; nearly all actives have a fitted effect of over 60% in size. As to conditions: recombinant CYP2C9, luciferin-H luminescence, 60 min; series mostly up to 57.1 µM. Put shortly:
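Human CYP2C9 (10nM) with Luciferin-H at 100uM (its KM) in 25mM KPO4; compound preincubated 10 min at 37C, then NADPH regeneration for 60 min at 37C. Luciferin read by luminescence after detection reagent; normalized to 57uM sulphaphenazole as full inhibition.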
(In general: In qHTS, concentration-response curves come from the screen itself.)

Experiment [9] addresses Cytochrome P450 3A4 (Homo sapiens) (UniProt P08684). The experiment in a line: qHTS Assay for Inhibitors and Substrates of Cytochrome P450 3A4 (AID 884). Note: potency is the fitted concentration of half-maximal effect; nearly all actives have a fitted effect of over 50% in size. As to conditions: recombinant CYP3A4, Luciferin-PPXE luminescence; series mostly up to 57.1 µM. Put shortly:
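Luminescent readout of luciferin produced by CYP3A4 (20 nM) dealkylation of Luciferin-PPXE, 25 uM (its KM). NADPH-driven reaction ran 60 min at RT after 10 min compound preincubation; data scaled to 57 uM ketoconazole as 100% inhibition.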

Experiment [10] has the same target. The experiment in a line: qHTS Assay for Activators of Cytochrome P450 3A4 (AID 885). Note: nearly all actives have a fitted effect of over 65% in size. As to conditions: recombinant CYP3A4, Luciferin-PPXE luminescence, 60 min; series mostly up to 57.1 µM. Put shortly:
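Luminescent readout of luciferin formed from 25 uM Luciferin-PPXE (KM level) by 20 nM CYP3A4 in 200 mM KPO4, with 60 min NADPH-driven reaction at room temperature after 10 min compound exposure. Ketoconazole (57 uM) defined 100% inhibition.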

The nature of experiment [11]: Confirmation and Secondary Assay for Modulators of Hemoglobin Beta Chain Splicing at IVS2 654 locus (AID 910).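 Note: HeLa cells stably carrying EGFP split by mutant beta-globin IVS2-654 intron; % of control where 0% means no effect.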 As to conditions: HeLa EGFP-654 splicing reporter, GFP fluorescence, 48 h; series mostly up to 38.3 µM. Summed up: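 HeLa cells stably expressing EGFP interrupted by β-globin IVS2-654 intron, seeded overnight in Opti-MEM/2% FCS, then treated 2 days at 37 °C. Restored splicing read as total peak GFP intensity per well by laser scanning cytometry (488 nm excitation, 500–520 nm emission); 500 nM antisense PNA as control.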

Experiment [12] in a line: Confirmation and Secondary Assay for Modulators of Hemoglobin Beta Chain Splicing at IVS2 705 locus (AID 930).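 Note: HeLa cells stably expressing the EGFP-705 splicing reporter; % of control where 0% means no effect.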 As to conditions: HeLa EGFP-705 splicing reporter, GFP fluorescence, 48 h; series mostly up to 38.3 µM. Summed up: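 Assay measures total GFP intensity per well in HeLa EGFP-705 cells after 2 days with compound; mis-splicing normally truncates EGFP, so fluorescence indicates corrected splicing.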

Experiment [13] addresses Ubiquitin carboxyl-terminal hydrolase 1 (Homo sapiens) (UniProt O94782). The experiment in a line: Inhibitors of USP1/UAF1: Pilot qHTS (AID 504865).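 Note: rhodamine fluorescence freed from ubiquitin-rhodamine substrate followed over time; top concentration of the series differs between compounds; % is set by controls: 0 for no effect and ±100 for the full control effect; nearly all actives have a fitted effect of over 35% in size.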 As to conditions: purified USP1/UAF1, Ub-rhodamine cleavage fluorescence; series mostly up to 54.9 µM. Summed up:
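Deubiquitinase activity followed as kinetic rhodamine fluorescence release from 150 nM Ub-Rho. 1 nM USP1/UAF1 with compound, after 15 min room-temperature preincubation, in HEPES pH 7.8 buffer containing TCEP, EDTA, BSA and Tween-20.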

Experiment [14] in a line: Primary qHTS for small molecule stabilizers of the endoplasmic reticulum resident proteome: Secreted ER Calcium Modulated Protein (SERCaMP) assay (AID 1508630). Note: % is set by controls: 0 for no effect and ±100 for the full control effect. The following applies: SH-SY5Y GLuc-SERCaMP (Gaussia luciferase released on ER calcium loss) secretion, thapsigargin, luminescence; series mostly up to 38.4 µM. Put shortly: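 The SH-SY5Y reporter protocol was run at 3 concentrations up to 38.3 uM (primary) or 11 concentrations (follow-up): 16 h compound, 100 nM thapsigargin for 4 h, then extracellular luciferase luminescence.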

Experiment [15] concerns the target Cytochrome P450 2C19 (Homo sapiens) (UniProt P33261). Description: qHTS Assay for Inhibitors and Substrates of Cytochrome P450 2C19 (AID 899). Note: potency is the fitted concentration of half-maximal effect; nearly all actives have a fitted effect of over 60% in size. As to conditions: recombinant CYP2C19, luciferin-H EGE luminescence; series mostly up to 57.1 µM. Put shortly: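 5 nM human CYP2C19 with 10uM Luciferin-H EGE (at KM) in 50mM KPO4, compound preincubated 10 min at 37C, then NADPH regeneration for 60 min at 37C. Luciferin read by luminescence after detection reagent; normalized to 57uM ketoconazole as full inhibition.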

The target in experiment [16] is 3',5'-cyclic-AMP phosphodiesterase 4B (Homo sapiens) (UniProt Q07343). The experiment in a line: qHTS Assay for Inhibitors of PDE-IV (AID 607; active = well fitted activation curve with a large enough effect in the main read-out, with a control signal flat, not every such curve was filed as active; note: % of control where 0% means no effect). The following applies: HEK293 ACTOne CNG channel cells, membrane potential fluorescence; series mostly up to 22.9 µM. Put shortly: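 Cell-based read-out of cAMP via a modified cyclic nucleotide-gated channel and membrane potential dye (535/590 nm) in HEK293 cells expressing PDE4 endogenously. Compounds tested up to 22.9 uM final; 100 uM RO 20-1724 reference.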
Sequence of 3',5'-cyclic-AMP phosphodiesterase 4B (Homo sapiens) (Q07343 whole entry, looked up): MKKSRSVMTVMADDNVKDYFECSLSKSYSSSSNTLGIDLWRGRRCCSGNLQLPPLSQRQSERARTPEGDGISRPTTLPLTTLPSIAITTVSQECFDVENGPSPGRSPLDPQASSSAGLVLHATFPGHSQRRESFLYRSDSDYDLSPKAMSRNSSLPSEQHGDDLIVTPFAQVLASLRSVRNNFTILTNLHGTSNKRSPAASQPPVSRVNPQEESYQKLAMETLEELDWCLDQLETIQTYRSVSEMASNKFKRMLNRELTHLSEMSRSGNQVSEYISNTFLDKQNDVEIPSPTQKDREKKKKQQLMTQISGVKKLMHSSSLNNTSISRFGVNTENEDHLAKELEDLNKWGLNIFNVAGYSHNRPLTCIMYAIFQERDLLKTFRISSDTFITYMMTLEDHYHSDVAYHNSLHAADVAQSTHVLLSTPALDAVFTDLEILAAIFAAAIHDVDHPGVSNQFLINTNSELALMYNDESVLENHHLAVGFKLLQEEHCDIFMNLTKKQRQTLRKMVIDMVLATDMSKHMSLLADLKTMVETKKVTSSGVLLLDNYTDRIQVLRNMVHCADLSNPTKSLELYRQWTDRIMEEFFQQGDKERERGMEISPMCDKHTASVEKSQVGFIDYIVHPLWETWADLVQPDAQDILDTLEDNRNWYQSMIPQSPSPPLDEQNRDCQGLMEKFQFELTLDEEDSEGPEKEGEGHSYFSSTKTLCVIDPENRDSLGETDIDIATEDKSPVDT

The nature of experiment [17]: qHTS Assay for Identification of Small Molecule Agonists for Hypoxia Response Element Signaling Pathway (AID 914; active = well fitted activation curve with a large enough effect in the signal ratio, with a control signal flat, not every such curve was filed as active; the % refers to the signal ratio; note: potency is the fitted concentration of half-maximal effect). As to conditions: ME-180 HRE-bla reporter, beta-lactamase ratio, CoCl2, 17 h; activation: active compounds read high. Summed up:
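Compounds in a titration series were added to ME-180 reporter cells alongside an EC50 level of CoCl2. After 17 hours, beta-lactamase activity was read as the 460nm/530nm emission ratio of CCF4, giving AC50 values.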

Experiment [18] is described as follows: AP1 Signaling Pathway (AID 357; active = well fitted curve in either direction with a large enough effect, not every such curve was filed as active). The following applies: ME-180 (cervical carcinoma) AP-1-bla reporter, EGF-induced, beta-lactamase ratio, 5 h; at 7.69 µM (top of the series) unless noted. Put shortly: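 Titration-series screen for positive or negative modulators of EC50 EGF-induced signaling in ME-180 cells carrying an AP-1-driven beta-lactamase reporter. After 5 hours at 37 degrees Celsius, CCF4 460nm/530nm emission ratio gave %Activity; AC50 values derived.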

A number with no mark means an inactive call. Inconclusive results are not listed. Active and inactive are the calls of the source. Unless noted, calls come from the whole dose curve; as a rule, active = well fitted curve in the direction sought with a large enough effect; inconclusive = small, poorly fitted or top-dose-only effect, or another doubt; inactive = no such curve, though single readings can be large; an effect the other way counts as inactive or inconclusive.

Sequence of Lysosomal acid glucosylceramidase (Homo sapiens) (P04062 whole entry, looked up): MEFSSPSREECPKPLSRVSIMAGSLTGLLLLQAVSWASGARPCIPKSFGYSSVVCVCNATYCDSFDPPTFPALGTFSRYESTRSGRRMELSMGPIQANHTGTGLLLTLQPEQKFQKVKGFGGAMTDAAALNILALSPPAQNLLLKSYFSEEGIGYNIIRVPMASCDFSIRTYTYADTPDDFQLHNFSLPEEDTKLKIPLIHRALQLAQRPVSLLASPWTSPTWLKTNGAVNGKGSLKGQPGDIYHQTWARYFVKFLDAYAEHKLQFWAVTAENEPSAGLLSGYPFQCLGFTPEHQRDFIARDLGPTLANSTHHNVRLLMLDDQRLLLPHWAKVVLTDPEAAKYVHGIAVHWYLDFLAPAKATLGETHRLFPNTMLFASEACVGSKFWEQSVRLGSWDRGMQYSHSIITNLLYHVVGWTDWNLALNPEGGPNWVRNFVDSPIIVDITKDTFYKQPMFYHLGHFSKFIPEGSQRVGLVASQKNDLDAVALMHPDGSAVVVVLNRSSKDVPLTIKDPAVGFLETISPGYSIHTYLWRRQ
Sequence of Cytochrome P450 2C9 (Homo sapiens) (P11712 whole entry, looked up): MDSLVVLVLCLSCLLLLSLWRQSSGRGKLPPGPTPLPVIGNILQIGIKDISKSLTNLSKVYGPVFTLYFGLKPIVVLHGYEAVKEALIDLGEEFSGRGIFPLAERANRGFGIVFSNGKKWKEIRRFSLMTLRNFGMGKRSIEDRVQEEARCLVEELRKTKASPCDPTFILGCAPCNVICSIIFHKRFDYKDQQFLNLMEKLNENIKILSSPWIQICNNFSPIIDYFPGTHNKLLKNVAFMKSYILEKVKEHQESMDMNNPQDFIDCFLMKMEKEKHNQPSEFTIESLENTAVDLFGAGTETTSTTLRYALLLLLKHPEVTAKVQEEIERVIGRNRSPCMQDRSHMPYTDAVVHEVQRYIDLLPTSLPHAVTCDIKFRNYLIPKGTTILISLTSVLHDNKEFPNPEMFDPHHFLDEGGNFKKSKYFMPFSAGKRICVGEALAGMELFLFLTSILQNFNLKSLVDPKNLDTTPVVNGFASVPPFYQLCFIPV
Sequence of Cytochrome P450 3A4 (Homo sapiens) (P08684 whole entry, looked up): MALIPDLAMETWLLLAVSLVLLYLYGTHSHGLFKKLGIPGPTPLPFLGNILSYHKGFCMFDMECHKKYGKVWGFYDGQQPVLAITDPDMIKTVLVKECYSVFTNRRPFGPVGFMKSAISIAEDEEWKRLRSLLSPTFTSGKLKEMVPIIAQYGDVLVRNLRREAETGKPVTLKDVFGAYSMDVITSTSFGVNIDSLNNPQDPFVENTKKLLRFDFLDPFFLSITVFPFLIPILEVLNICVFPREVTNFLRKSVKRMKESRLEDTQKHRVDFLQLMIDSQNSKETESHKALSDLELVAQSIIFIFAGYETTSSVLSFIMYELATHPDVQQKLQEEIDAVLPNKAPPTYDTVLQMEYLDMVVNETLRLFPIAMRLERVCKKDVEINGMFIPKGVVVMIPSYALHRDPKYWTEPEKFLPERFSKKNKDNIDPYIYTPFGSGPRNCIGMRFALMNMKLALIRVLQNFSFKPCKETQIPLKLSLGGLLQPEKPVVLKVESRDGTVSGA
Sequence of Cytochrome P450 1A2 (Homo sapiens) (P05177 whole entry, looked up): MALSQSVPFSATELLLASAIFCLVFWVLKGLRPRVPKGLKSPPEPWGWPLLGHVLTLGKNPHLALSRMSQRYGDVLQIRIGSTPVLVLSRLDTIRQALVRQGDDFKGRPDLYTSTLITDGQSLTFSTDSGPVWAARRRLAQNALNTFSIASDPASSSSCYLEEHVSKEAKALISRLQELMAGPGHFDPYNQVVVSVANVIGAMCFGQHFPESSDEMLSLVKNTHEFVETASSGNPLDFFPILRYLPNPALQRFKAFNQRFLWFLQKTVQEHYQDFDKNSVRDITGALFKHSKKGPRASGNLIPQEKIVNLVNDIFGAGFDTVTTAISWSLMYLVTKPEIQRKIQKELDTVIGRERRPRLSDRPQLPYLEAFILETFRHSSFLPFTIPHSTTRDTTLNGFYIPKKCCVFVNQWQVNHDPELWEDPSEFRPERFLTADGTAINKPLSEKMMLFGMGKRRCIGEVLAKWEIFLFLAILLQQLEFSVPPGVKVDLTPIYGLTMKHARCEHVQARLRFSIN
Sequence of Cytochrome P450 2C19 (Homo sapiens) (P33261 whole entry, looked up): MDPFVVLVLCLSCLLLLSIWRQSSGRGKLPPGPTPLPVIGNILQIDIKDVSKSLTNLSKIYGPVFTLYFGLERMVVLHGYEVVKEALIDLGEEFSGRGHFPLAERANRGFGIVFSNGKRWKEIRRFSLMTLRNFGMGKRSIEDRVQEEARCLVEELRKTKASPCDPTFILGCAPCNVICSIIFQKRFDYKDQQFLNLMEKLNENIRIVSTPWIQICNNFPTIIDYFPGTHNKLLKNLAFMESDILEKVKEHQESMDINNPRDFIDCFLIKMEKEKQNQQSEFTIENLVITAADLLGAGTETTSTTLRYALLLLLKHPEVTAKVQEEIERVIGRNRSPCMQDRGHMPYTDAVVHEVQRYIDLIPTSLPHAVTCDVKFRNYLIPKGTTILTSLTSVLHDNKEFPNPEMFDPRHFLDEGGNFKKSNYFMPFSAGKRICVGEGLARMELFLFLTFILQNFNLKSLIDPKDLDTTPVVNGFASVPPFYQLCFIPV
Sequence of Ubiquitin carboxyl-terminal hydrolase 1 (Homo sapiens) (O94782 whole entry, looked up): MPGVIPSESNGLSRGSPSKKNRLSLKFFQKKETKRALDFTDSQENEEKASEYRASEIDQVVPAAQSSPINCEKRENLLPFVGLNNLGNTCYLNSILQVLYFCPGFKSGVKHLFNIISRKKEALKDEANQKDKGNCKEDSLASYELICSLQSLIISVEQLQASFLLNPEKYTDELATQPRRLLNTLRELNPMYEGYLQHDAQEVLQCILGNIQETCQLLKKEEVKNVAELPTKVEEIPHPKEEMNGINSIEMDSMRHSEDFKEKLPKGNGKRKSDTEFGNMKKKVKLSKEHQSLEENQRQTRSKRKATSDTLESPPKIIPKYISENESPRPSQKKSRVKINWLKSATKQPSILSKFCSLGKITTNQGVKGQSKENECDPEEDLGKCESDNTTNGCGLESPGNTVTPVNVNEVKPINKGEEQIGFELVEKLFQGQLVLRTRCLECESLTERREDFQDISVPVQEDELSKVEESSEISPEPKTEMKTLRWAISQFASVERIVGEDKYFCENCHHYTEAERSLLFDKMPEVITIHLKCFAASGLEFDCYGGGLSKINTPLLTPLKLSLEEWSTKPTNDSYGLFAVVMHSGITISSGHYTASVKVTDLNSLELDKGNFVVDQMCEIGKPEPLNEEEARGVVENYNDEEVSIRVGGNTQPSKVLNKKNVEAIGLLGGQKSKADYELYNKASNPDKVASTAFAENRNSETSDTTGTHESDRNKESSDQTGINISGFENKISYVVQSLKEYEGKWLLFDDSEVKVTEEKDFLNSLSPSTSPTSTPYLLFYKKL

Take `COc1ccc(CNc2nc(-c3ccccc3CN(C)C)nc3ccccc23)c(OC)c1`: the Potency in [1] was above 11.4 µM; in [2], 10 µM (active); in experiment [5], above 46 µM; in [6], above 46 µM; in experiment [9] it was 7.94 µM (active). Besides, the activity change, negative = inhibition was -28% in [3] and 25.6% [at 2.29 µM] in experiment [8]. Also, the activity, negative = inhibition in experiment [4] was -17.2%. The Potency result in experiment [7], in experiment [10], in experiment [11] and in experiment [13] was “inactive” each time. The result in [12] and in experiment [14] was inactive.

In the case of `O=C(Oc1ccccc1)N1CCC[C@@]2(CCN(c3ccccn3)C2)C1`, the Potency in experiment [1] is above 11.4 µM; in experiment [2], 7.94 µM (active); in experiment [6], above 46 µM; in experiment [15], 5.01 µM (active). In [3], the activity change, negative = inhibition is -24.6%. The activity, negative = inhibition in [4] is 9.87%. Further, the Potency result in experiment [7] and in [10] was “inactive” throughout. Further, in experiment [14], the outcome was inactive.

Consider `O=C(Oc1ccccc1)N1CCC2(CCCN(c3ncccn3)C2)CC1`, for which the values for the Potency in [1], in experiment [2] and in experiment [6] were above 11.4 µM, 10 µM (active) and above 46 µM, respectively. Further, the activity change, negative = inhibition in [3] was -6.42%. Besides, the activity, negative = inhibition in [4] is -23.6%. Besides, the Potency result in experiment [16] is “inactive”. Moreover, the result in experiment [14] was inactive.

On to `Cn1c(=O)cnc2cnc(Nc3ccccc3)nc21`, for which the Potency in experiment [1] is above 11.4 µM; in experiment [2], 2 µM (active); in experiment [5] it was above 9.22 µM; in experiment [6], above 46 µM. In [3], the activity change, negative = inhibition is -6.55%. Moreover, in [4], the activity, negative = inhibition was -16.6%. The Potency entry in [10] was “inactive”. Moreover, in experiment [14], the outcome was inactive.

For the compound `CCNc1ncc2nc(-c3ccccc3)c(=O)n(CCc3ccccc3)c2n1`, the Potency was above 11.4 µM in [1]; 12.6 µM (active) in experiment [2]; above 9.22 µM in experiment [5]; above 46 µM in [6]; 1.58 µM (active) in [17]. The Potency result in experiment [7], in [16] and in experiment [10] was “inactive” each time. For the same compound, in experiment [14], the result was inactive.

As to `CCNc1ncc2nc(-c3ccccc3)c(=O)n(Cc3ccc(F)cc3)c2n1`, the Potency in [1] was above 11.4 µM; in experiment [2], 3.16 µM (active); in experiment [5] it was above 9.22 µM; in experiment [6], above 46 µM. Moreover, the activity, negative = inhibition in experiment [4] was 82.9% [activator] (active). For the same compound, the Potency result in [16], in experiment [8] and in experiment [10] was “inactive” throughout. For the same compound, the outcome in [14] was inactive.

As to `O=C(c1ccncc1)N1CCC2(CC1)CN(c1ccccn1)C2`, the Potency in experiment [1] is above 11.4 µM; in experiment [6], above 46 µM. Further, the activity change, negative = inhibition in experiment [18] was 24.8%. Also, the Potency entry in experiment [7] and in experiment [16] was “inactive” throughout. The outcome in experiment [14] was inactive.

Take `COc1cccc(Cn2c(=O)c(-c3cccs3)nc3cnc(N4CCN(C)CC4)nc32)c1`: the Potency in experiment [1] was above 11.4 µM; in [2] it was 5.01 µM (active); in experiment [5], above 9.22 µM; in experiment [6], above 46 µM. In addition, the activity change, negative = inhibition in experiment [3] was 160% [activator] (active). Besides, the Potency entry in [16], in experiment [8] and in [10] was “inactive” in each case. In experiment [14], the outcome was inactive.

Values taken from PubChem BioAssay (NCATS).
